Measured values taken from PubChem BioAssay.
Records with an inconclusive call do not appear. Activity calls are given as the source filed them. Unless noted, no rule for the calls is given here.

How the values were obtained:
[1] = compounds altering circadian rhythm period length – cell-based, LOPAC library, luminescence reporter (AID 2774); conditions: circadian reporter cells, at 7 µM, actives lie on both sides;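 also: values are relative to mean of DMSO wells on each plate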
[2] = tested on: Hepatitis C virus NS3 helicase; assay: blockers of NS3h binding to ssDNA – biochemical, fluorescence polarization, LOPAC1280 library, primary screen (AID 687035; in the data active = inhibition above about 37%); conditions: Purified HCV NS3 helicase, Cy5-dT15 ssDNA binding fluorescence polarization; stronger effect = higher value; concentration not given here
[3] = compounds altering Cy5-DNA-NS3h complex signal – biochemical, LOPAC1280, artefact control for HCV NS3 helicase inhibitor project (AID 687037); conditions: Cy5-DNA-NS3h complex fluorescence interference counterscreen
[4] = viability loss with induced miR-34 in A549 – imaging, A549 dox-inducible miR-34, nuclei and caspase counts, primary screen (AID 1347080;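 active = compounds whose cell count with miR-34 switched on is under 0.7 times the count with it off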); conditions: A549 miR-34 inducible, Hoechst nuclei count, 48 h
[5] = galactose survival enhancers in mitochondrial complex I cybrids – cell-based, galactose medium, ATP luminescence, primary screen (AID 1645843;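 active = z-score of at least 1.8 in each of two replicates, scored against plate mean and spread of sample wells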;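 also: positive z means more ATP and so rescue of galactose-driven cybrid death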); conditions: complex I mutant cybrid cells, 72 h, stronger effect = higher value
[6] = target: ATP-dependent translocase ABCB1 (Homo sapiens) (UniProt P08183); assay: P-glycoprotein substrate transport blockade – cell-based (AID 377; in the data active = fluorescence slope change above about 50%); conditions: MDR1-expressing cells, fluorescent substrate accumulation slope; stronger effect = higher value; concentration not given here
[7] = compounds altering viability of human ES cells (AID 493140); conditions: human embryonic stem cell survival screen; stronger effect = higher value;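 also: cells exposed to compounds for four days before counting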
[8] = P. berghei load reduction in hepatocytes – cell-based, HepG2, luciferase luminescence, HepG2 viability, primary screen (AID 624349; in the data active = parasite load remaining mostly below about 12%, no sharp cut-off; inactive = mostly above about 10%;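 also: 100% = mean of DMSO negative control wells on the same plate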); conditions: P. berghei liver stage in HepG2, luciferase luminescence, concentration not given here; parasite load remaining: stronger effect = lower value; viability: measured here: HepG2 viability without parasites
[9] = stronger effect = lower value, cell number ratio, induced over uninduced
[10] = measured here: relative caspase fold change +Dox/-Dox
[11] = measured here: total cells with miR-34 induction, stronger effect = lower value
[12] = measured here: total cells without miR-34 induction

Chain of ATP-dependent translocase ABCB1 (Homo sapiens) (P08183 whole entry, looked up): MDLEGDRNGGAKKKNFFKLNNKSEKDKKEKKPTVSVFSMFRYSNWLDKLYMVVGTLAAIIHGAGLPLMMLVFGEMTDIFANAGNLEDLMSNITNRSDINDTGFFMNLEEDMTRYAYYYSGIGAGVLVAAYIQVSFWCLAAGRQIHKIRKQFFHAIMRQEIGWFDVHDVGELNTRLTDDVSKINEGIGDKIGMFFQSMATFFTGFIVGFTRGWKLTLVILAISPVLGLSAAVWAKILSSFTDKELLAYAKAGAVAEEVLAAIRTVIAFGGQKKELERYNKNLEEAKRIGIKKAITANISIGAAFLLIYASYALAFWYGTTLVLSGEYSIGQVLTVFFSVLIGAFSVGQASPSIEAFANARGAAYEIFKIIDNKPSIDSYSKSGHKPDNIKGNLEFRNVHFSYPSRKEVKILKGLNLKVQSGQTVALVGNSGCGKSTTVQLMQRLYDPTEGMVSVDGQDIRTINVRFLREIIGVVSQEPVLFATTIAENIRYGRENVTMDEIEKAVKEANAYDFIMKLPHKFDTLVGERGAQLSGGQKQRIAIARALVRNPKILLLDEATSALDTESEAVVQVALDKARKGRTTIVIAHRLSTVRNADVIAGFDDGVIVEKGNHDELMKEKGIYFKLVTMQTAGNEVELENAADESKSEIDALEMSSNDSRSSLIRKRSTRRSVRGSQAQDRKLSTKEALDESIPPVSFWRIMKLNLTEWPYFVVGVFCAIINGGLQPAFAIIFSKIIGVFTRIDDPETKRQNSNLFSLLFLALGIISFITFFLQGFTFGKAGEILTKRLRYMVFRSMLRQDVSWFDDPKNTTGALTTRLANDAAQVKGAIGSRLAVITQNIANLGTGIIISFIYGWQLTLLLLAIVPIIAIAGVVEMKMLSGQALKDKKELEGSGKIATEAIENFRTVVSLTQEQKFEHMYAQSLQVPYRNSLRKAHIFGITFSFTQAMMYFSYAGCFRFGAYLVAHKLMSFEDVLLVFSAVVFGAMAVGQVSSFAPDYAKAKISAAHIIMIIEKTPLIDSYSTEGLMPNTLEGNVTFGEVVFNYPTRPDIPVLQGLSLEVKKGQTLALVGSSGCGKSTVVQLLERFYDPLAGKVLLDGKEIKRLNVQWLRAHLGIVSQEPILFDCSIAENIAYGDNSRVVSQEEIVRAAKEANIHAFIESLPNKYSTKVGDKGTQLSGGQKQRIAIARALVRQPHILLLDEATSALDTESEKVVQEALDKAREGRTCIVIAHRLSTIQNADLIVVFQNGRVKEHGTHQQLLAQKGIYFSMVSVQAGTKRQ

Structure (SMILES)	period change [1]	inhibition [2]	fluorescence ratio (interference) [3]	fold change [4, 9]	fold change [4, 10]	cell count [4, 11]	cell count [4, 12]	z-score [5]	fluorescence slope change [6]	survival [7]	parasite load remaining [8]	viability [8]
Cc1nc(N=Nc2cc(S(=O)(=O)O)c3cc([N+](=O)[O-])cc(S(=O)(=O)O)c3c2)c(COP(=O)(O)O)c(C=O)c1O	-0.275 h (inactive)	58% (active)	0.8 (active)	1.02 (inactive)	1.61	10500	10300	1.9 (active)				
NC(N)=[N+]1CCc2ccccc2C1	-0.15 h (inactive)	-1% (inactive)	1.1 (inactive)	1.01 (inactive)	1.06	8570	8500	-0.075 (inactive)				
N=C(N)SCCc1cccc(CCSC(=N)N)c1	0.115 h (inactive)			1.01 (inactive)	0.632	6390	6310					
N#C/C(=C\c1ccc(O)c(O)c1)C(=O)c1ccc(O)c(O)c1	-0.055 h (inactive)	100% (active)	1 (inactive)	0.979 (inactive)	1.26	9140	9340	-0.355 (inactive)				
NC(=S)c1ccc[n+]([C@@H]2O[C@@H](COP(=O)([O-])OP(=O)(O)OC[C@H]3O[C@@H](n4cnc5c(N)ncnc54)C(OP(=O)(O)O)[C@H]3O)C(O)C2O)c1 (stereo partly specified)	0.055 h (inactive)	-5% (inactive)	1 (inactive)	0.943 (inactive)	1.17	10100	10700	0.57 (inactive)				
Cc1ccc2c(c1)C(N1CCN(C)CC1)=Nc1cccnc1N2	0.2 h (inactive)	-2% (inactive)	1 (inactive)	1 (inactive)	1.15	8670	8630	0.01 (inactive)				
N#C/C(=C\c1ccc(O)c(O)c1)C(=O)NCCCNC(=O)/C(C#N)=C/c1ccc(O)c(O)c1	-0.285 h (inactive)	37% (active)	1 (inactive)	0.987 (inactive)	1.18	9720	9850	-0.275 (inactive)				
COc1c(O)cc2c(c1O)C1OC(CO)C(O)C(O)C1OC2=O (stereo unspecified)				0.91 (inactive)	1.19	9380	10300		18.9% (inactive)	2.17 (inactive)	89.5% (inactive)	106%
O=C1NC(C(=O)O)CS1 (stereo unspecified)				0.93 (inactive)	1.73	9590	10300	1.05 (inactive)				
